Rows were chosen to be rich in hits. Some 4.7% of all compounds tested hit in one or more screens of this group.
TRHR PAM – qHTS for Small Molecule Agonists and Allosteric Enhancers of Human TRH Receptor: Primary Screen for Enhancers | Thyrotropin-releasing hormone receptor (Homo sapiens), P34981 | TRHR cells, fluo-8 calcium fluorescence, EC20 TRH enhancement | enhancement, % at 2 µM | 360,000 compounds, 0.66% hits | AID 493056, 2011; in the data active = enhancement above about 30%
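Enhancer read-out: after compound pinning and an initial kinetic agonist-mode read, an EC20 of TRH (10 nM final) was injected and fluo-8 calcium signal (Ex 480/Em 530) followed at 1 s/cycle for 100 cycles in TRHR-expressing cells.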
TRHR ag – qHTS for Small Molecule Agonists and Allosteric Enhancers of Human TRH Receptor: Primary Screen for Agonists. TRHR cells, calcium flux fluo-8, FDSS agonist mode. Thyrotropin-releasing hormone receptor (Homo sapiens), P34981. AID 493084, 2011. 360,000 compounds, 0.18% hits. activation, % at 2 µM
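Fluo-8-loaded TRHR cells; 10 s baseline, compound added, kinetic Ca2+ fluorescence read 1/s, agonist mode.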
D1 antag – Antagonist of Human D 1 Dopamine Receptor: qHTS; activity change, negative = inhibition, % at 10 µM; 360,000 compounds, 3.2% hits; AID 504652, 2011; D(1A) dopamine receptor (Homo sapiens), P21728; HEK293 TREx D1 cells, calcium flux, dopamine EC80; hits give low values; in the data active = activity change below about -30%
Target sequence (P21728 whole entry, looked up): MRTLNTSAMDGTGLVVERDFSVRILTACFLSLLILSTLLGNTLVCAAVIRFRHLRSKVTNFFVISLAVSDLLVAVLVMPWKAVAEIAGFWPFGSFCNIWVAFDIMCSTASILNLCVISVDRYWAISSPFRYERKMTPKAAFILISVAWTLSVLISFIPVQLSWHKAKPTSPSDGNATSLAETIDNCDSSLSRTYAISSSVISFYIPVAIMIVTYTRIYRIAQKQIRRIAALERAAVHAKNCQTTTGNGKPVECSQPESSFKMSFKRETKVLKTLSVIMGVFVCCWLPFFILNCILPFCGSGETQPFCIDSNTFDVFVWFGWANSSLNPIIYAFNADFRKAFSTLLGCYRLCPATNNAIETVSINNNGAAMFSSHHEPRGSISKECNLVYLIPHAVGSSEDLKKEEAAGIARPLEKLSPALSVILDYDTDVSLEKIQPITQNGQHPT
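Inducible Hek293 Trex D1 cells (tetracycline, overnight, 30 C). Calcium dye 30–90 min RT. Antagonist mode: EC80 dopamine added after 180 s compound read.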
D1 PAM – Potentiators of Human D1 Dopamine Receptor: qHTS; AID 504651, 2011; potentiation, % at 10 µM; HEK293 TREx D1 cells, calcium flux, dopamine EC20 potentiation; D(1A) dopamine receptor (Homo sapiens), P21728; 360,000 compounds, 0.036% hits; in the data active = potentiation above about 30%
D1 ag – Allosteric Agonists of the Human D1 Dopamine Receptor: qHTS. HEK293 T-REx D1 cells, calcium flux, agonist mode. activation, % at 2 µM. D(1A) dopamine receptor (Homo sapiens), P21728. AID 504660, 2011. 360,000 compounds, 1% hits
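Tetracycline-induced HEK293 TREx D1 cells, force-coupled to calcium signalling, were dye-loaded with a no-wash calcium kit. Compound was pin-added after a 10 s baseline. Fluorescence was read kinetically at 1 cycle/s for 180 s, with calcium rises flagged as agonism.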
Of the large screens only hits and unclear results are named; the others gave an inactive call; ! = a repeat was not active. Cut-off read from the data, not from the text of the source, unless noted: active = activation above about 30%; inactive = the rest.

O=C(C[n+]1ccc(C(=O)c2ccccc2)cc1)Nc1ccc(C(F)(F)F)cc1	D1 antag -42.8
Cc1cccc(NC(=O)C(=O)NCC(c2cccnc2)N2CCc3ccccc3C2)c1C (stereo not given)	none
COc1ccc(NC(=O)C2=C(C)Nc3ncnn3C2c2ccc[nH]2)cc1 (stereo not given)	none
CC(=O)N1CCc2c(sc3c2c(=O)n(-c2cc(Cl)ccc2C)c(=O)n3C)C1	none
CNC(=O)c1sccc1SCc1ccc(Cl)cc1Cl	TRHR PAM 33.1
CC(OC(=O)c1ccc(S(=O)(=O)N(C)C)cc1)C(=O)Nc1ccc(Cl)cn1 (stereo not given)	D1 antag -60
Clc1ccc(Cl)c(OCCCCNCc2ccccc2)c1	D1 antag -58, D1 ag 81
O=C(NCCC1=CCCCC1)C(c1ccccc1)c1ccccc1	D1 antag -33
O=C(NCC1CCCO1)C1CC(c2ccc(Cl)c(Cl)c2)=NO1 (stereo not given)	D1 antag -32
COc1ccc(OCC(=O)NC2CCCc3ccccc32)cc1 (stereo not given)	none
CCOC(=O)c1c(C)[nH]c(C)c1S(=O)(=O)N1CCCC(C(=O)NCc2ccc(Cl)cc2)C1 (stereo not given)	D1 antag -31
COc1cc(-c2nc(Cn3nnc(C(=O)Nc4cc(C)cc(C)c4)c3C)c(C)o2)cc(OC)c1OC	none
CSc1nc2cc(S(=O)(=O)N3CCCCC3)ccc2s1	D1 antag -30.9
Cc1ccccc1NC(=O)Cn1c(CCC(=O)O)ccc1-c1cccs1	D1 antag -42
CC(=O)NCC(=O)OCC(=O)Nc1ccc(C(C)=O)cc1	D1 antag -31
COc1ccc(C(=O)NCC(c2cccnc2)N2CCc3ccccc32)cc1OC (stereo not given)	none
O=C(N/C(=C/c1cccnc1)C(=O)N1CCCCCC1)c1cccc(Br)c1	D1 antag -39
Cc1cccc(-c2cc(C(=O)O)c3c(-c4ccc(F)cc4)[nH]nc3n2)c1	none
CCOc1ccc(S(=O)(=O)N2CCCC2)cc1	none (no result: D1 antag)
Cc1cccc(NC(=S)NCc2ccc3c(c2)OCO3)c1C	none
Cc1ccc(C(=O)Nc2cccc(O)c2)cc1S(=O)(=O)N1CCCCCC1	D1 antag -33!
COc1ccc(-c2c3c(cc(C)[n+]2[O-])oc2ccc(OC)cc23)cc1	D1 antag -30
COc1ccc(Oc2ncnc3c2oc2ccccc23)cc1	none
Cc1cc(-c2ccc(C)c(S(=O)(=O)NCCc3ccc(S(N)(=O)=O)cc3)c2)on1	D1 antag -63!
Cc1ccc(OCCNC(=O)c2cccc(S(=O)(=O)NCc3ccccc3)c2)cc1	D1 antag -34.5, D1 ag 40.6
CCCN(CCC)CC(O)Cn1cc(/C=C/C(=O)c2ccccc2)c2ccccc21 (stereo not given)	D1 antag -31, D1 ag 73
COC(=O)Nc1nnc(/C=C/c2ccccc2)s1	none
O=C(O)c1ccc(Nc2ncnc3c2cnn3Cc2ccccc2)cc1	D1 antag -46
Cc1nc(-c2ccc(C)c(S(=O)(=O)N3CCC(C(=O)NCc4ccc(Cl)cc4)CC3)c2)no1	TRHR PAM 30.3
O=C1/C(=C/c2cccc(F)c2)Oc2cc(O)ccc21	D1 antag -36.4, D1 ag 34.5
CC(=O)N1N=C(c2cccc([N+](=O)[O-])c2)OC1(C)CC(=O)Nc1ccccc1 (stereo not given)	D1 antag -77
O=S(=O)(NCc1ccco1)c1cccc(S(=O)(=O)N2CCCCC2)c1	TRHR PAM 32
CCCc1cc(C(=O)NNC(=S)NCC)c2ccccc2n1	none
COc1cccc(OCC(=O)NCCS(=O)(=O)N2CCN(c3ccccc3F)CC2)c1	none
Cc1ccc(N2CC(C(=O)NCc3nnnn3-c3ccc(C)c(C)c3)CC2=O)cc1C (stereo not given)	none
CCCCCCc1cc2cc(-c3nnc(-c4ccc(C)cc4)o3)c(=O)oc2cc1O	D1 ag 221
COc1ccc(-c2onc(C)c2C)cc1S(=O)(=O)Nc1ccc(OC(F)(F)F)cc1	none
COc1ccc(CC(=O)Nc2nnc3n2CCS3)cc1	none
COc1ccc(CNC(=O)CSc2ncc3c(n2)-c2cc(Cl)ccc2N(Cc2ccccc2)S3(=O)=O)cc1	D1 antag -43
CCN(CC)CCNC(=O)c1ccc(NC(=O)c2ccccc2-c2ccc(C(F)(F)F)cc2)cc1	D1 ag 70
CCN(CC)S(=O)(=O)c1cc(C(=O)Nc2ccncc2)ccc1Cl	D1 antag -31
O=C(C1CCN(S(=O)(=O)c2cccnc2)CC1)N1CCN(c2cccc(Cl)c2)CC1	D1 antag -83
CCCCNC(=O)CCC1N=C2c3ccccc3N=C(SCC(=O)NCCc3ccc(OC)c(OC)c3)N2C1=O (stereo not given)	none
COc1cc(OC)c(CN2CCN(c3ccc(F)cc3)CC2)cc1Br	D1 antag -31
OCCOCCNc1ncnc2c1cnn2-c1ccc(Cl)cc1	none
Cc1nc2ccc(S(=O)(=O)NC(C(=O)Nc3nc4ccc(Cl)cc4s3)C(C)C)cc2s1 (stereo not given)	D1 antag -41 (no result: D1 PAM)
CC1=C(C(=O)OC2CCCC2)C(c2cccc(Cl)c2Cl)CC(=O)N1 (stereo not given)	none
O=[N+]([O-])c1ccc(P(=O)(Cc2ccccc2)c2ccccc2O)cc1 (stereo not given)	D1 antag -34.4
Cc1ccc(NS(=O)(=O)c2ccc3[nH]c4c(c3c2)CCCC4)cc1N(C)C	none
COc1ccc(N2CCN(CC(=O)Nc3ncc(C)s3)CC2)cc1	none
CCN(CC)S(=O)(=O)c1ccc(C(=O)NNC(=O)c2cccs2)cc1	D1 antag -42
CNCc1ccccc1Sc1ccc(OC)cc1	none
O=P(c1ccccc1)(c1ccccc1)c1nc(-c2ccccc2)oc1N1CCOCC1	none
CCOC(=O)c1noc2ncn(CC(=O)Nc3ccccc3OC)c(=O)c12	none
CC(C(=O)N1CCOCC1)(c1ccccc1)c1ccccc1	D1 antag -34
CCCCCCCCCCSc1n[nH]c(NC(C)=O)n1	D1 antag -40.5
